LANA DNA inh: KSHV C-LANA DNA binding inhibition | MBP-C-LANA/FAM-LBS DNA binding, fluorescence polarization | inhibition, % at 9 µM | hit rate 0.078% among 340,000 | AID 504423;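 active = highest replicate inhibition at or above 60% at 9 µM, even if other replicates fall short; inactive = all replicates below 60% inhibition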;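 also: 0% = neutral control wells and 100% = 4 µM acridine orange control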
GLD-1 RNA inh: GLD-1-TGE RNA interaction inhibition (C. elegans). Q17339. purified GLD-1 + fluorescein TGE RNA, fluorescence polarization. inhibition, % at 5.96 µM. hit rate 0.44% among 320,000. AID 2280;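 active = percent inhibition above a per-plate cutoff, the plate mean of test compounds plus 3 SD, cut at about 30% in these data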;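 also: 0% = DMSO wells with GLD-1 and probe and 100% = wells lacking GLD-1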
Target sequence (Q17339 whole entry, looked up): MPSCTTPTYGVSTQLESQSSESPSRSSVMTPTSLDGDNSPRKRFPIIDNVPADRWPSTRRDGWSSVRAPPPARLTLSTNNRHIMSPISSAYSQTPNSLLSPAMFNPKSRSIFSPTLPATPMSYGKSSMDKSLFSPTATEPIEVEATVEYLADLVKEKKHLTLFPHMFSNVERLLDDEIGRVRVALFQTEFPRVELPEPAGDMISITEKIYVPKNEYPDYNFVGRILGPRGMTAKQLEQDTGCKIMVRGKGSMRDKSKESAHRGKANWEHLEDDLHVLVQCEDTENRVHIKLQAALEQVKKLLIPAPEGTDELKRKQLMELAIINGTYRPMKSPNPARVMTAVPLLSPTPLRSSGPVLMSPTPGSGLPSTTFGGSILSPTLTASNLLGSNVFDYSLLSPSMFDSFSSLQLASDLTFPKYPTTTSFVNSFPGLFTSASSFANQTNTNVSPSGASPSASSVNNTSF
Keap1-Nrf2 PPI: inhibitors of human Keap1-Nrf2 protein-protein interaction; Q14145; Keap1 Kelch-Nrf2 peptide fluorescence polarization, 1536-well; inhibition, % at 9.4 µM; hit rate 0.15% among 340,000; AID 504523; in the data active = inhibition above about 12%;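 also: human Keap1 Kelch domain with fluorescein labeled Nrf2 9mer peptide probe; 0% = neutral control wells and 100% = peptide positive control; higher means more block of Keap1 binding to Nrf2 peptide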
Bcl-xL primary: Bcl-xL (human) inhibition. GST-Bcl-xL / FITC-Bim BH3 peptide fluorescence polarization. inhibition, % at 10.9 µM. hit rate 0.7% among 320,000. AID 2129;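 active = inhibition above the mean of all tested compounds plus 3 SD, cutoff set per campaign, cut at about 30% in these data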;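 also: 0% = DMSO wells and 100% = unlabeled Bim-BH3 peptide competitor; inhibitors lower millipolarization by displacing the labeled peptide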
Target sequence (Q07817 whole entry, looked up): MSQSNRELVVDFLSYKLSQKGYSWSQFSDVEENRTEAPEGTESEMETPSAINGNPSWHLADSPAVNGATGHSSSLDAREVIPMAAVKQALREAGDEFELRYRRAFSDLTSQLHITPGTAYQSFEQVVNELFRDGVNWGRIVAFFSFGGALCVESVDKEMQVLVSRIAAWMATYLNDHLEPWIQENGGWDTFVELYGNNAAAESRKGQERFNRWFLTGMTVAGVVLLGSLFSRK
E coli Lon inh: inhibitors of E. coli Lon protease | AID 602123 | hit rate 0.42% among 360,000 | inhibition, % at 7.94 µM | purified E. coli Lon protease, fluorescence polarization | P0A9M0; in the data active = inhibition above about 13%, passing the limit was not always enough;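 also: 0% = enzyme with probe and DMSO and 100% = no enzyme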
MCL1 BIM primary: disrupts human MCL1 binding to BIM-BH3 peptide. GST-MCL1 / FITC-Bim-BH3 fluorescence polarization. inhibition, % at 10.9 µM. hit rate 0.68% among 320,000;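 active = inhibition above the mean inhibition of all tested compounds plus 3 SD, set per campaign, cut at about 40% in these data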;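 also: 0% = DMSO wells and 100% = unlabeled Bim-BH3 peptide control; higher means more loss of mP so more displacement of Bim peptide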
DNA intercal 2: DNA intercalation in C-LANA counter-screen | shares compounds with LANA DNA inh | AC50, µM (highest dose often 35 µM), inactives show at the highest dose activity change, negative = inhibition | AID 588364 | 20 tested, under 10 active | Acridine orange-DNA displacement, fluorescence polarization;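 active = signal drop with an AC50 no more than ten times the top valid dose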
Keap1 TSA: Keap1 (human) Kelch domain binding | shares compounds with Keap1-Nrf2 PPI | Keap1 Kelch thermal shift, delta Tm; stronger effect = higher value | max delta Tm, degrees C | hit rate 8% among 400 | AID 651823; in the data active = max delta Tm above about 0.48 degrees C
Dye-only ctr: counter-screen for Keap1 thermal shift hits: dye-only artifacts; shares compounds with Keap1-Nrf2 PPI; 140 tested, under 10 active; delta Tm, degrees C (concentration not given with the values); Sypro Orange dye-only thermal melt, no protein, delta Tm; top dose 26 µM;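 active = at highest dose tested, delta Tm positive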
E coli Lon conf: E. coli Lon inhibition confirmation | shares compounds with E coli Lon inh | purified E. coli Lon, fluorescence polarization | inhibition, % at 7.94 µM | hit rate 31% among 1,400 | AID 602230; in the data active = inhibition above about 16%;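 also: 0% = enzyme with probe and DMSO and 100% = no enzyme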
Active calls of the source: *. Rows were chosen to be rich in hits. Some 1.3% of all compounds tested hit in one or more screens of this group.

O=C(O)c1cc(N2N=C(C(F)(F)F)/C(=C/C=C/c3ccco3)C2=O)ccc1Cl was read as LANA DNA inh 113*, Keap1-Nrf2 PPI 21*, E coli Lon inh 28*, DNA intercal 2 20%, Keap1 TSA 0.68* and E coli Lon conf -12.
`OC(CCN1CCC2(CC1)OCCO2)C(F)(F)F` (stereo unspecified) gave LANA DNA inh 8, GLD-1 RNA inh 3, Keap1-Nrf2 PPI 19*, Bcl-xL primary 5, E coli Lon inh 8, MCL1 BIM primary 9 and Keap1 TSA -0.12.
`CCCCCCN1CCN(C2CN(Cc3cn(Cc4ccccc4)nn3)S(=O)(=O)C2)CC1` (stereo unspecified) gave E coli Lon inh 1.
Screening O=C1c2cccc3c([N+](=O)[O-])ccc(c23)C(=O)N1c1ccccn1 returned LANA DNA inh 1, GLD-1 RNA inh 20, Keap1-Nrf2 PPI -2, Bcl-xL primary 25, E coli Lon inh 27*, MCL1 BIM primary 24 and E coli Lon conf 20*.
`CCCCCCCCN1C(=O)[C@H](CC(=O)NCC2CCCCC2)C[C@@]2(C(=O)OC)CCCCC=C12` gave E coli Lon inh 1.
CC(C)(C)OC(=O)N[C@H](Cc1ccccc1)C(=O)N1CCC[C@@H]1C(=O)O was read as LANA DNA inh 1, GLD-1 RNA inh 3, Keap1-Nrf2 PPI -2, Bcl-xL primary -4, E coli Lon inh 12 and MCL1 BIM primary -2.
`CN(C)S(=O)(=O)c1cc(C(=O)NC2CCSc3ccccc32)ccc1Cl` (stereo unspecified) gave DNA intercal 2 -1%.
COc1ccc(NC(=O)CSc2nnc(-c3cccs3)n2C)cc1OC was read as LANA DNA inh 7, GLD-1 RNA inh 2, Keap1-Nrf2 PPI 7, Bcl-xL primary 3, E coli Lon inh -5 and MCL1 BIM primary -1.
Cc1ccc(NS(=O)(=O)c2cccc(C(=O)NNC(=O)c3cccn3C)c2)c(C)c1 was read as LANA DNA inh -1, GLD-1 RNA inh 3, Keap1-Nrf2 PPI -4, Bcl-xL primary -2, E coli Lon inh -2 and MCL1 BIM primary -4.
Screening CC1(C)CC(=O)C=C(c2n[nH]nc2C2=CCCCC2)C1 returned E coli Lon inh 0.
For COc1ccc(C2=CC(c3ccco3)n3ncnc3N2)cc1 (stereo unspecified) the results were LANA DNA inh 40, Keap1-Nrf2 PPI 20*, E coli Lon inh 49*, Keap1 TSA -0.16, Dye-only ctr -28 and E coli Lon conf 69*.
COC(=O)c1[nH]c2ccccc2c1NC(=O)/C=C/c1ccc2c(c1)OCO2 was read as LANA DNA inh -3, GLD-1 RNA inh -1, Keap1-Nrf2 PPI -1, Bcl-xL primary 1, E coli Lon inh -23 and MCL1 BIM primary 4.
Screening O=[N+]([O-])c1cc(S(=O)(=O)Oc2ccccc2)ccc1Cl returned LANA DNA inh -2, Keap1-Nrf2 PPI -1 and E coli Lon inh 1.
`CCNC(=O)C1(C)CCCN(Cc2ccc(Oc3ccccc3)cc2)C1` (stereo unspecified) gave E coli Lon inh -6.
For CCSc1ncc(Cl)c(C(=O)Nc2ccccc2OC)n1 the results were LANA DNA inh 5, GLD-1 RNA inh -4, Keap1-Nrf2 PPI 23*, Bcl-xL primary 4, E coli Lon inh -8, MCL1 BIM primary 11 and Keap1 TSA -0.2.
Screening CN(CC(=O)Nc1cc(C(F)(F)F)ccc1-n1cncn1)Cc1ccccc1N1CCOCC1 returned LANA DNA inh 19, Keap1-Nrf2 PPI 41*, E coli Lon inh -3, Keap1 TSA -0.16 and Dye-only ctr -27.
For Clc1ccc(-c2nnc3sc(-c4ccc(Br)o4)nn23)cc1 the results were LANA DNA inh 107*, GLD-1 RNA inh 58*, Keap1-Nrf2 PPI 4, Bcl-xL primary 25, E coli Lon inh 11, MCL1 BIM primary 36 and DNA intercal 2 11%.
For Cc1nc(SCC(=O)NC2CCS(=O)(=O)C2)c2c3c(sc2n1)CCCC3 (stereo unspecified) the results were LANA DNA inh 0, Keap1-Nrf2 PPI 4 and E coli Lon inh 8.
`CC(C)n1c(SCC(=O)Nc2ccc(N3CCOCC3)cc2)nnc1-c1ccco1` gave LANA DNA inh 2, GLD-1 RNA inh 2, Keap1-Nrf2 PPI 0, Bcl-xL primary -1, E coli Lon inh -6 and MCL1 BIM primary -7.
Cc1ccc2oc(=O)c3cnn(CC(=O)NCCC(C)C)c3c2c1 was read as LANA DNA inh 0, GLD-1 RNA inh 4, Keap1-Nrf2 PPI 31*, Bcl-xL primary 8, E coli Lon inh -17, MCL1 BIM primary 8, Keap1 TSA -0.17 and Dye-only ctr -26.
O=C(COC(=O)/C=C/c1cccc(Cl)c1)NC1CC1 was read as LANA DNA inh 11, GLD-1 RNA inh 8, Keap1-Nrf2 PPI 24*, Bcl-xL primary 4, E coli Lon inh 0, MCL1 BIM primary 3, Keap1 TSA -0.09 and Dye-only ctr -23.
For O=C(O)CCC(=O)OCCN(Cc1ccc(Oc2ccc([N+](=O)[O-])cc2)cc1)C(=O)C(Cl)Cl the results were LANA DNA inh 1, Keap1-Nrf2 PPI -5 and E coli Lon inh 5.
For COc1cc(NC(=O)CSc2nc3cc(C)ccc3cc2C)c(C(=O)O)cc1OC the results were LANA DNA inh 10, GLD-1 RNA inh 4, Keap1-Nrf2 PPI 16*, Bcl-xL primary 1, E coli Lon inh -5, MCL1 BIM primary 11, Keap1 TSA -0.12 and Dye-only ctr -21.
Cc1ccc[n+](-c2nc3ccccc3nc2C(=C=[N-])C#N)c1 was read as LANA DNA inh -1, GLD-1 RNA inh -22, Keap1-Nrf2 PPI -3, Bcl-xL primary 6, E coli Lon inh -17 and MCL1 BIM primary -1.
